For 40 sequences, sensor-assay potency score (higher = more potent) results are on record in the OligoGym collection.
Also: reference of the scale not given here.

The target of one experiment is CPNE5. The experiment in a line: pooled miR-30 sensor sort-seq; sequence = guide strand. Conditions: shRNA.
Turning to TTCTTCATTTTCTTTTTCGGGT, the sensor-assay potency score (higher = more potent) is -0.414.

With TAGATCAAAACGGAGGTTCTGC, the sensor-assay potency score (higher = more potent) is -0.116.

TTCTTGTCCAGCTTGTTGGCAC returned a sensor-assay potency score (higher = more potent) of -0.22.

In the case of TAGTGCTGGATGATCTCTCCGA, the sensor-assay potency score (higher = more potent) was 0.148.

TAACTGGTGGTGAACTCCCCAA returned a sensor-assay potency score (higher = more potent) of -0.885.

On to TTGTCCAGGAGGTTCCTGCAGG, for which the sensor-assay potency score (higher = more potent) is -0.916.

With TTGGTCTGCGCCATGTCCGAGA, the sensor-assay potency score (higher = more potent) is -1.04.

In turn, TTCTTCATGACCTCGGTCTTGT returned a sensor-assay potency score (higher = more potent) of 0.503.

For another experiment, the target named is CRB1. The description is as above. The conditions noted are these: shRNA.
TTCATTGACGTCTTCTTCGCAG gave a sensor-assay potency score (higher = more potent) of 0.387.

Consider TTGAAGAACATTCATTGACGTC, for which the sensor-assay potency score (higher = more potent) is -0.696.

Consider TTTATATTGTCAATAGCTCTGT, for which the sensor-assay potency score (higher = more potent) was 0.0403.

The sequence TTTGAGAAATTGCTCTTCCTGA gave a sensor-assay potency score (higher = more potent) of -0.258.

TTACATCTTGGATACAGCCTTT came in with a sensor-assay potency score (higher = more potent) of -0.193.

As for TTGGCTTTCACACCAATCCTTT, the sensor-assay potency score (higher = more potent) was -1.07.

Sequence TTCAAATCCTTGAAGCACCGGC returned a sensor-assay potency score (higher = more potent) of 0.589.

As for TTATATTGTCAATAGCTCTGTC, the sensor-assay potency score (higher = more potent) stood at 0.532.

On to TATTATTACATTTGCATCCCTT, for which the sensor-assay potency score (higher = more potent) was -0.226.

Consider ATAAATATCTGTATTATCCTTC, for which the sensor-assay potency score (higher = more potent) turned out to be 0.756.

Sequence TGTCTGAACAAGAACAATCATT registered a sensor-assay potency score (higher = more potent) of -1.04.

With TTGAGGTCGATCTCACACTGGG, the sensor-assay potency score (higher = more potent) is -0.294.

Another experiment concerns the target CRB3. The experiment is described as above. The conditions noted are these: shRNA.
TATTCTCATTTGCAGAAGTGGT returned a sensor-assay potency score (higher = more potent) of -1.61.

Regarding TTGCCATCGGAGCTGGAGCTGG, the sensor-assay potency score (higher = more potent) is -1.68.

ATGAAGGCAAAACAGTGCTATT gave a sensor-assay potency score (higher = more potent) of -1.64.

TTCTCATTTGCAGAAGTGGTCT: the sensor-assay potency score (higher = more potent) was -0.965.

As for TCCGTCTGCCGCTTCTCCCGAA, the sensor-assay potency score (higher = more potent) was -1.23.

With TGCTCCTCGCTACTGGGCCGGT, the sensor-assay potency score (higher = more potent) is -1.75.

Regarding ATAGCAGTGATGGCTTCTGGAC, the sensor-assay potency score (higher = more potent) is -1.45.

As to TTGCAGAAGTGGTCTGTATTTG, the sensor-assay potency score (higher = more potent) was -1.49.

Sequence TGGACGCAGGTTGCCATCGGAG registered a sensor-assay potency score (higher = more potent) of -1.88.

As to TTTGAAGTACCTTCTTCCCTGC, the sensor-assay potency score (higher = more potent) turned out to be 0.11.

Turning to AAGACCACGATGATAGCAGTGA, the sensor-assay potency score (higher = more potent) was -0.0143.

Sequence TGGGAGAACTGCTCCTCGCTAC displayed a sensor-assay potency score (higher = more potent) of -1.03.

The next experiment concerns the target CREB5. The description is as above. Conditions: shRNA.
In turn, TTAACAGGCAACAACCACCAGA returned a sensor-assay potency score (higher = more potent) of -0.508.

The sequence TTAGATATCCTTGTGATTCTTT returned a sensor-assay potency score (higher = more potent) of 0.29.

TTATGTGTTAACAACAACTGTT returned a sensor-assay potency score (higher = more potent) of -0.0254.

Take TAGAACATTGTATTTGAACTGA: the sensor-assay potency score (higher = more potent) was -0.137.

Consider TTTAAAAACAAGTAGATCCTAC, for which the sensor-assay potency score (higher = more potent) is 0.376.

For TTAAGTATAGCTTAGCTGCTGC, the sensor-assay potency score (higher = more potent) was -0.267.

TTTAATGACAAACTCAACTTAC registered a sensor-assay potency score (higher = more potent) of -0.383.

Take TTGAACTGAGCTATTTTTCTGG: the sensor-assay potency score (higher = more potent) worked out at 0.269.
